Experimental data reported in PubChem BioAssay (Tox21).
Records with an inconclusive call do not appear. Values without a mark were called inactive. Active and inactive are the calls of the source. The call rests on the fitted dose curve; in most records, active means well fitted activation curve with a large enough effect in the signal ratio in the repeat runs (not every such curve was filed as active); inconclusive means weak or mixed curves, or effect the other way; inactive means no such curve, though single readings can be large or run the other way; the % refers to the signal ratio.

These compounds were tested against Peroxisome proliferator-activated receptor gamma (Homo sapiens) (UniProt P37231) (assay: qHTS assay to identify small molecule agonists of the peroxisome proliferator-activated receptor gamma (PPARg) signaling pathway (AID 743094)). Details: HEK293H PPARg-UAS-bla, beta-lactamase FRET ratio, 17 h; series mostly up to 57 µM; activation: at the top concentration.
From the text: U.S. Tox21 Program National Center for Advancing Translational Sciences [NCATS] NIH Chemical Genomics Center [NCGC] U.S. Environmental Protection Agency [EPA] National Institutes of Environmental Health Sciences [NIEHS] National Toxicology Program [NTP] U.S. Food and Drug Administration [FDA] Tox21 Assay Overview: The peroxisome proliferator-activated receptors (PPARs) are lipid-activated transcription factors of the nuclear receptor superfamily with three distinct subtypes namely PPAR alpha, PPAR delta (also called PPAR beta) and PPAR gamma (PPARg). All these subtypes heterodimerize with Retinoid X receptor (RXR) and these heterodimers regulate transcription of various genes. PPAR-gamma receptor (glitazone receptor) is involved in the regulation of glucose and lipid metabolism. To identify the compounds that activate PPAR-gamma signaling, GeneBLAzer PPAR gamma UAS-bla HEK293H cell line (Invitrogen, Carlsbad, CA, USA) containing a beta-lactamase reporter gene under control of the control of an upstream activator sequence (UAS) stably integrated into HEK293H cells was used to screen Tox21 compound library.
Tox21 Assay Protocol Summary: PPARg-bla cells were dispensed at 3000 cells/6uL/well in 1536-well black wall/clear bottom plates using a Multidrop Combi (Thermo Fisher Scientific, Waltham, MA) dispenser. After the assay plates were incubated at 37C and 5% CO2 for 5 h, 23 nL of compounds dissolved in DMSO, positive controls or DMSO only was transferred to the assay plate by a Pintool station (Kalypsys, San Diego, CA). The assay plates were incubated at 37C for 17 h. After 1 uL of LiveBLAzerTM B/G FRET substrate was added using a Bioraptr Flying Reagent Dispenser (FRD) workstation (Beckman Coulter, Indianapolis, IN, USA), the plates were incubated at room temperature for 1 h, and fluorescence intensity was measured by an Envision plate reader (PerkinElmer, Shelton, CT).
On the % scale 0 is the no-effect control and ±100 the full control effect.

Peroxisome proliferator-activated receptor gamma (Homo sapiens), sequence (P37231 whole entry, looked up): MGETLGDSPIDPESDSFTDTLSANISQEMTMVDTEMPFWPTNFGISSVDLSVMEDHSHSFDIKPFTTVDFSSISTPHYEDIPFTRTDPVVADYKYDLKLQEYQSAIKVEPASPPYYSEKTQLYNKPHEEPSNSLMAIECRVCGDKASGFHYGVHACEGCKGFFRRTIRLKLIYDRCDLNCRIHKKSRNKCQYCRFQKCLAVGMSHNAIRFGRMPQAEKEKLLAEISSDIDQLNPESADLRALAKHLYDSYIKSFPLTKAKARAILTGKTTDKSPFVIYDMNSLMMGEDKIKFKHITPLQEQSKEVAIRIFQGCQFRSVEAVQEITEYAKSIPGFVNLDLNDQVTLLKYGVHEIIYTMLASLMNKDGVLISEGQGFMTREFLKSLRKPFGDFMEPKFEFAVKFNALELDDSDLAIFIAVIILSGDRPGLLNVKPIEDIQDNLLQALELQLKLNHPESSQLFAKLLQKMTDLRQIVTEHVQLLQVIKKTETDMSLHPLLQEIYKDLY

For CCCCCCCC/C=C\CCCCCCCC(=O)OC[C@@H](O)[C@H]1OC[C@H](O)[C@H]1O, the outcome was “inactive”.
In the case of O=C(O)/C=C/c1ccccc1, the outcome is reported as “inactive”.

Point of comparison: O=c1cc(O)c(Cl)c[nH]1, “activation” value 1.23%. Against it:
- O=C(COCCOCCOCC(=O)Nc1c(I)cc(I)c(C(=O)O)c1I)Nc1c(I)cc(I)c(C(=O)O)c1I — higher, 3.64%
- O=[Si]=O — lower, -3.36%
- C=CCOCC(O)CCl (stereo not given) — lower, -0.744%
- CC(C)COC(=O)CC(C(=O)OCC(C)C)S(=O)(=O)O (stereo not given) — higher, 7.97%
- CCNC(=O)NCCCOc1cccc(CN2CCCCC2)c1 — lower, -8.16%
- CCCO — higher, 4.57%
- Cc1c(C(C)C)c(=O)n(-c2ccccc2)n1C — lower, 0.0412%
- CC(=O)c1ccc2c(c1)CCCC2 — higher, 4.62%
- C=C[Si](C)(C)O[Si](C)(C)C=C — lower, -6.26%
- COc1cc(C=O)ccc1OC(=O)C(C)C — higher, 2.31%
- CCCCC(=O)N(C)C — lower, -1.48%
- Oc1ccccc1Cc1ccccc1O — higher, 2.82%
- CCCCCCCCOC(C)=O — lower, -1.06%
- C[Si]1(C)N[Si](C)(C)N[Si](C)(C)N1 — lower, 0.124%
- Cc1nc([N+](=O)[O-])cn1-c1ccc([N+](=O)[O-])cc1 — lower, -4.2%
- CCC(C)(C)C1CCC(=O)CC1 — lower, 0.541%
- O=C(O)c1ccccc1C(=O)OCc1ccccc1 — higher, 5.22%
- COc1cc2c(Nc3ccc(Br)cc3F)ncnc2cc1OCC1CCN(C)CC1 — lower, -9.59%
- CC(C)(c1ccc(Oc2ccc3c(c2)C(=O)OC3=O)cc1)c1ccc(Oc2ccc3c(c2)C(=O)OC3=O)cc1 — lower, -3.04%
- NC(=O)C1(N2CCCCC2)CCN(CCCC(=O)c2ccc(F)cc2)CC1 — lower, -7.8%
- O=C(c1ccc2c(c1)C(=O)OC2=O)c1ccc2c(c1)C(=O)OC2=O — lower, -2.71%
- O=P(O)(O)OCC(O)CO (stereo not given) — higher, 1.47%
- CCCCC[Si](OCC)(OCC)OCC — lower, -0.287%
- CC(=O)OCC(=O)[C@@]1(O)[C@H](OC(C)=O)C[C@H]2[C@@H]3CCC4=CC(=O)C=C[C@]4(C)[C@@]3(F)[C@@H](O)C[C@@]21C — lower, -4.4%
- OC[C@@H](O)[C@H](O)[C@@H](O)[C@@H](O)CO — lower, 0.727%
- CCOc1ccc(NC(=O)OC(C)C)cc1OCC — higher, 3.86%
- CCCOCCOCCOCCO — lower, -0.156%
- O=C(Oc1ccccc1C(=O)O)c1ccccc1O — lower, 1.02%
- CC(=O)Nc1ccc(C)cc1 — lower, 0.42%
- CO[Si](CCCS)(OC)OC — lower, -1.73%
- Cc1nc(C)nc(N2C[C@@H](C)N(c3ccnc([C@@H](C)O)n3)[C@@H](C)C2)n1 — lower, -8.66%
- CCCC(C)CC (stereo not given) — lower, 0.825%
- C[C@H]1O[C@H](O[C@H]2[C@H](O)[C@@H](O)[C@@H](O[C@H]3[C@H](O)[C@@H](O)[C@H](O)O[C@@H]3CO)O[C@@H]2CO)[C@H](O)[C@@H](O)[C@@H]1N[C@H]1C=C(CO)[C@@H](O)[C@H](O)[C@H]1O — lower, -0.644%
- CO[Si](CCCCl)(OC)OC — lower, 0.894%

Point of comparison: CCS(=O)(=O)CCn1c([N+](=O)[O-])cnc1C, “activation” value -3.87% [at 26.2 µM]. Against it:
- Cc1ncc([N+](=O)[O-])n1CC(O)CCl (stereo not given) — lower, -5.06% [at 26.2 µM]

In the case of C1=C\CC/C=C\CC/1, the “activation” value is reported as 0.204% [at 78.9 µM].
